High-throughput results as filed in PubChem BioAssay.
Only some compounds are listed: those with a hit (about 7.7% of all), similar ones and a draw of the others.
Hedgehog inh: blocks Sonic Hedgehog signaling | inhibition, % (no concentration beside the values) | AID 2313 | Shh-LIGHT2 Gli-luciferase reporter, 30 h | 2.1% of 22,000 active;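 active = mean inhibition across valid replicates above about 65%, limit read from the data; inconclusive = mean under the limit, yet half or more replicates past it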;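 note: pathway switched on by Shh-conditioned medium diluted 1 in 25 in low serum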
PD-1 reversal: reversal of PD-1 mediated T-cell inhibition | primary human CD4 T cells, PD-L1 beads, CellTiter-Glo 96 h | activation, % (no concentration beside the values) | 29,000 tested, under 10 active | AID 2316; call rule not given here
NOMO-1 viab: STK33 inhibitor candidate reducing NOMO-1 cell viability; NOMO-1 AML viability, CellTiter-Glo luminescence, 72 h; 7.5% of 37,000 active; inhibition, % (test concentration not listed); in the data active = inhibition above about 80%; inconclusive = no clear call, values can overlap the other calls
Large screens that a line does not name were inactive.

CC[n+]1c(C=C2C=C(C)CC(C)(C)C2)oc2ccccc21	NOMO-1 viab 115.1 (no result: Hedgehog inh)
C[C@@H]1CN([C@@H](C)CO)C(=O)c2cc(NS(=O)(=O)c3ccc(Cl)cc3)ccc2O[C@@H]1CN(C)Cc1ccc(C(F)(F)F)cc1	NOMO-1 viab 123
COc1cc(CNC2CCCC2)cc(I)c1OCC(N)=O	none (no result: Hedgehog inh)
O=C(Nc1ccc(S(=O)(=O)Nc2ccccn2)cc1)c1cccnc1	none (no result: Hedgehog inh)
CCCCCCCCN1C(=O)C(C(C)=O)=C(C)C1(C)O (configuration not stated)	NOMO-1 viab 98
CS(=O)(=O)N1N=C(c2cccc(NS(=O)(=O)c3ccccc3)c2)CC1c1ccco1 (configuration not stated)	none (no result: Hedgehog inh)
COc1ccc(C(=O)Nc2ccc3nc(SCC(=O)N4CCOCC4)sc3c2)cc1OC	none (no result: Hedgehog inh)
COc1ccc(NC(=O)CSc2nc(C)cc(C)n2)cc1	none (no result: Hedgehog inh)
C/C=C(/C)C(=O)O[C@H]1C=C(CO)C(=O)[C@H](OC(=O)/C(C)=C/CO)[C@H]1C(C)C	NOMO-1 viab 122.3
C[C@H](CO)N1C[C@H](C)[C@H](CN(C)Cc2ccc(Cl)c(Cl)c2)Oc2ccc(NC(=O)Nc3cccc4ccccc34)cc2C1=O	none (no result: Hedgehog inh)
CC(CC(O)C1OC1(C)C)[C@@H]1CCC2(C)C3=CCC4C(C)(C)C(=O)CCC4(C)C3CC[C@@]12C (some centres not stated)	NOMO-1 viab 101.4 (no result: PD-1 reversal)
C[C@H](CO)N1C[C@H](C)[C@H](CN(C)C)Oc2c(NC(=O)CCCCCC(=O)Nc3ccccc3N)cccc2C1=O	none (no result: Hedgehog inh)
COc1ccc(N2C(=O)Cc3ccc(OC)cc3C2=O)cc1	NOMO-1 viab 120
CCOc1ccc(NC(=O)C(C)Sc2ncnc3sc(-c4ccccc4)cc23)cc1 (configuration not stated)	none (no result: Hedgehog inh)
COc1ccc(NC(=S)Nc2cnn(C)c2C(N)=O)c(OC)c1	none (no result: Hedgehog inh)
CC(C)[C@@H]1CC[C@@H](C)C[C@H]1OC(=O)c1ccccc1	none (no result: PD-1 reversal)
Cc1[nH]c(=S)[nH]c(=O)c1Cc1ccc(C(=O)O)o1	none (no result: Hedgehog inh)
Cn1c(SCC(=O)n2c3c(c4ccccc42)CCCC3)nnc1-c1cccc([N+](=O)[O-])c1	none (no result: Hedgehog inh)
O=C(NCc1cccnc1)c1ccc(Cl)c(S(=O)(=O)N2CCOCC2)c1	none (no result: Hedgehog inh)
COc1cc(/C=C2/SC(=Nc3cc(C)cc(C)c3)NC2=O)cc(Br)c1OC	NOMO-1 viab 119.8
CCC(C)c1ccc(NC(=O)c2ccc(N(CC)CC)cc2)cc1 (configuration not stated)	NOMO-1 viab 119.9
COC(=O)C(CC(C)C)NS(=O)(=O)c1ccc(-c2nnc(SC)n2C)s1 (configuration not stated)	NOMO-1 viab 119
CCNS(=O)(=O)c1cc(-c2nnc(Nc3ccc(F)cc3)c3ccccc23)ccc1C	NOMO-1 viab inconclusive
Cc1nc2ccccc2cc1C(N)=O	none (no result: Hedgehog inh)
COc1cccc(NC(=O)c2cnccc2C(F)(F)F)c1	none
COc1ccccc1C(=O)NC1(C(F)(F)F)C(=O)N(Cc2ccco2)C2=C1C(=O)CC(C)(C)C2 (configuration not stated)	none (no result: Hedgehog inh, PD-1 reversal)
Cc1nc(N=C(N)N)nc2ccccc12	NOMO-1 viab 89
COc1ccc(NC(=O)C(C)N(c2ccc(C)cc2)S(C)(=O)=O)c(OC)c1 (configuration not stated)	none (no result: Hedgehog inh)
Cn1c(SCC(=O)O)nnc1-c1ccccc1	none (no result: Hedgehog inh)
COc1ccc(NC(=O)Nc2cccc3c2O[C@@H](CN(C)C(=O)Nc2ccc(C(F)(F)F)cc2)[C@H](C)CN([C@@H](C)CO)C3=O)cc1	none
C[C@H](CO)N1C[C@H](C)[C@@H](CN(C)Cc2ccc(-c3ccccc3)cc2)Oc2c(NC(=O)Nc3ccc(F)cc3)cccc2C1=O	none
C[C@@H]1CN([C@H](C)CO)C(=O)Cc2cc(NC(=O)Nc3ccc4c(c3)OCO4)ccc2O[C@@H]1CN(C)Cc1ccc(Cl)c(Cl)c1	NOMO-1 viab 108
CCOc1ccc2[nH]c(C)c(CCC(C)=O)c(=O)c2c1	none (no result: Hedgehog inh, PD-1 reversal)
COc1ccc(Cl)cc1NC(=O)CN(c1ccc(I)cc1)S(C)(=O)=O	none (no result: Hedgehog inh)
Cc1cc(S(=O)(=O)NCC(=O)O)ccc1Cl	none (no result: Hedgehog inh)
C[C@H](CO)N1C[C@H](C)[C@H](CN(C)Cc2ccc(Oc3ccccc3)cc2)Oc2ccc(NC(=O)CCCCCC(=O)Nc3ccccc3N)cc2CC1=O	NOMO-1 viab 140 (no result: Hedgehog inh)
N#Cc1c(-c2ccccc2)cc2c(c1N)c(=O)oc1ccccc12	none
CC1(C)NC(=O)N(CCCOc2ccccc2CO)C1=O	none (no result: Hedgehog inh)
CC(C)(C)C(=O)CSc1nnc(-c2cnccn2)s1	none
C[C@H](CO)N1C[C@H](C)[C@H](CN(C)Cc2ccccc2)Oc2c(NC(=O)c3nc4ccccc4s3)cccc2C1=O	none
C[C@@H]1CN([C@@H](C)CO)C(=O)c2cc(NC(=O)Cc3cn(C)c4ccccc34)ccc2O[C@H]1CN(C)Cc1ccc(Oc2ccccc2)cc1	none (no result: PD-1 reversal)
CCn1c(SCC(=O)c2ccccc2)nnc1-c1cccnc1	none (no result: Hedgehog inh, PD-1 reversal)
Cc1ccc(C(=O)c2oc3ccccc3c2NC(=O)c2cc3ccccc3oc2=O)cc1F	NOMO-1 viab 112 (no result: Hedgehog inh)
Cc1cccc(C)c1NC(=O)CC(C(=O)O)N(C)C (configuration not stated)	none (no result: Hedgehog inh)
C[C@H]1CN([C@@H](C)CO)C(=O)c2cc(NC(=O)Nc3ccc(C(F)(F)F)cc3)ccc2O[C@H]1CN(C)CC1CCCCC1	NOMO-1 viab 105.1
CCC1(C)Cc2c(sc3nnn(CC(=O)Nc4ccc(OC)cc4OC)c(=O)c23)CO1 (configuration not stated)	none (no result: Hedgehog inh)
O=C(CSc1ncn(-c2ccccc2)n1)Nc1ccc(Cl)cc1Cl	none (no result: Hedgehog inh)
CCN(CC(=O)Nc1ccc2c(c1)OCCO2)S(=O)(=O)c1ccc2ccccc2c1	none (no result: Hedgehog inh)
C[C@@H]1CCCCO[C@H](CN(C)Cc2ccc(C(F)(F)F)cc2)[C@@H](C)CN([C@H](C)CO)C(=O)c2cc(NC(=O)Nc3ccccc3)ccc2O1	none
C[C@@H]1CCCCO[C@H](CN(C)C(=O)CCCN(C)C)[C@@H](C)CN([C@H](C)CO)C(=O)c2cc(NC(=O)CCC(F)(F)F)ccc2O1	Hedgehog inh 77 (no result: PD-1 reversal)
Clc1ccc(-c2ncc3ccccn23)cc1	NOMO-1 viab 129 (no result: Hedgehog inh)
C[C@@H]1CN([C@@H](C)CO)C(=O)c2cc(NC(=O)Nc3cccc4ccccc34)ccc2O[C@H]1CN(C)Cc1ccccc1	none
O=C(Nc1cccc(Cn2cccn2)c1)c1cc(-c2ccccc2)nc2ccccc12	none (no result: Hedgehog inh, PD-1 reversal)
Cc1cc(Cl)ccc1NC(=O)CN(C)S(=O)(=O)c1ccc(F)cc1	none (no result: Hedgehog inh)
COc1ccccc1NC(=O)Cn1nnc(-c2ccc(C(F)(F)F)cc2)n1	none (no result: Hedgehog inh)
COc1ccc(-c2nnc(SCc3ccc([N+](=O)[O-])c(OC)c3)n2-c2ccccc2)cc1	none (no result: Hedgehog inh)
C[C@@H]1CN([C@@H](C)CO)C(=O)c2cccc(NC(=O)C3CC3)c2O[C@@H]1CN(C)Cc1ccc(C(=O)Nc2ccccc2N)cc1	NOMO-1 viab 128.1 (no result: Hedgehog inh)
C[C@H]1CN([C@@H](C)CO)C(=O)Cc2cc(NS(=O)(=O)c3ccc(F)cc3)ccc2O[C@H]1CN(C)CC1CCCCC1	NOMO-1 viab 115
C[C@@H]1CCCCO[C@H](CN(C)S(=O)(=O)c2ccc(F)cc2)[C@@H](C)CN([C@H](C)CO)C(=O)c2cc(NC(=O)Nc3ccc(C(F)(F)F)cc3)ccc2O1	NOMO-1 viab 98
